Screen size: about 5,500 compounds; about 2,000 (36%) were called active. About 18% were inconclusive and are not listed. No stated cut-off is given here; in the data, active means normalized growth mostly below about 0.91 (no sharp cut-off); inconclusive means no clear call, values can overlap the other calls; inactive means mostly above about 0.92. The list shows a part of the results.
Experiment: chemical genetic growth profiling, strain panel (AID 1159580);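 further: tested at 20 µM; growth read once vehicle control cultures reached saturation at 30 °C; 1 = growth at the plate median or of vehicle wells; lower values mean less growth of the strain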
Details: growth OD

Measured: normalized growth

O=C(NCO)c1cccnc1
inactive: S. cerevisiae deletion strains, locus YJR075W, strain HOC1, active compounds read low 0.992 | S. cerevisiae deletion strains, locus YKL009W, strain mrt4, active compounds read low 0.984 | S. cerevisiae deletion strains, locus YKL068W, active compounds read low 0.974 | S. cerevisiae deletion strains, locus YKL085W, strain MDH1 (second series), active compounds read low 1 | S. cerevisiae deletion strains, locus YKL085W, strain MDH1, active compounds read low 1 | S. cerevisiae deletion strains, locus YKL160W, strain elf1, active compounds read low 1.01 | S. cerevisiae deletion strains, locus YKL190W, strain CNB1, active compounds read low 0.997 | S. cerevisiae deletion strains, locus YKR001C, strain vps1, active compounds read low 0.99 | S. cerevisiae deletion strains, locus YKR026C, strain gcn3, active compounds read low 1.01 | S. cerevisiae deletion strains, locus YKR091W, strain srl3, active compounds read low 1 | S. cerevisiae deletion strains, locus YLL001W, strain dnm1, active compounds read low 0.992 | S. cerevisiae deletion strains, locus YLL026W, active compounds read low 1 | S. cerevisiae deletion strains, locus YLL041C, strain sdh2, active compounds read low 1.01 | S. cerevisiae deletion strains, locus YLR027C, strain aat2, active compounds read low 1.01 | S. cerevisiae deletion strains, locus YLR039C, strain RIC1, active compounds read low 0.939 | S. cerevisiae deletion strains, locus YLR058C, strain SHM2, active compounds read low 0.986 | S. cerevisiae deletion strains, locus YLR102C, strain apc9, active compounds read low 0.985 | S. cerevisiae deletion strains, locus YLR113W, strain HOG1, active compounds read low 0.997 | S. cerevisiae deletion strains, locus YLR221C, strain rsa3, active compounds read low 1.01 | S. cerevisiae deletion strains, locus YLR258W, strain gsy2, active compounds read low 1.01 | S. cerevisiae deletion strains, locus YLR262C, strain YPT6 (second series), active compounds read low 0.995 | S. cerevisiae deletion strains, locus YLR262C, strain YPT6, active compounds read low 0.954 | S. cerevisiae deletion strains, locus YLR268W, strain sec22, active compounds read low 0.993 | S. cerevisiae deletion strains, locus YLR320W, strain mms22, active compounds read low 1 | S. cerevisiae deletion strains, locus YLR330W, strain CHS5, active compounds read low 0.981 | S. cerevisiae deletion strains, locus YLR342W, strain FKS1 (second series), active compounds read low 1.01 | S. cerevisiae deletion strains, locus YLR342W, strain FKS1, active compounds read low 1.01 | S. cerevisiae deletion strains, locus YLR357W, strain rsc2, active compounds read low 0.974 | S. cerevisiae deletion strains, locus YLR370C, strain arc18, active compounds read low 1.01 | S. cerevisiae deletion strains, locus YLR371W, strain rom2, active compounds read low 0.971 | S. cerevisiae deletion strains, locus YLR384C, strain iki3, active compounds read low 0.997 | S. cerevisiae deletion strains, locus YLR418C, strain cdc73, active compounds read low 1.03 | S. cerevisiae deletion strains, locus YML016C, strain PPZ1, active compounds read low 0.998 | S. cerevisiae deletion strains, locus YML032C, strain rad52, active compounds read low 0.975 | S. cerevisiae deletion strains, locus YML120C, strain ndi1, active compounds read low 1.01 | S. cerevisiae deletion strains, locus YML124C, strain tub3, active compounds read low 1 | S. cerevisiae deletion strains, locus YMR058W, strain fet3, active compounds read low 1 | S. cerevisiae deletion strains, locus YMR078C, strain ctf18, active compounds read low 0.993 | S. cerevisiae deletion strains, locus YMR125W, strain sto1, active compounds read low 0.997 | S. cerevisiae deletion strains, locus YMR129W, active compounds read low 0.987 | S. cerevisiae deletion strains, locus YMR205C, strain PFK2, active compounds read low 0.992 | S. cerevisiae deletion strains, locus YMR223W, strain ubp8, active compounds read low 0.988 | S. cerevisiae deletion strains, locus YMR231W, strain pep5, active compounds read low 1.01 | S. cerevisiae deletion strains, locus YMR263W, strain SAP30, active compounds read low 0.999 | S. cerevisiae deletion strains, locus YMR307W, strain GAS1, active compounds read low 1.08 | S. cerevisiae deletion strains, locus YNL067W, strain RPL9B, active compounds read low 0.995 | S. cerevisiae deletion strains, locus YNL071W, strain lat1, active compounds read low 1.02 | S. cerevisiae deletion strains, locus YNL128W, strain TEP1, active compounds read low 0.999 | S. cerevisiae deletion strains, locus YNL153C, strain GIM3, active compounds read low 1 | S. cerevisiae deletion strains, locus YNL183C, strain NPR1, active compounds read low 0.92 | S. cerevisiae deletion strains, locus YNL209W, strain ssb2, active compounds read low 0.999 | S. cerevisiae deletion strains, locus YNL233W, strain BNI4, active compounds read low 1.01 | S. cerevisiae deletion strains, locus YNL248C, strain rpa49, active compounds read low 1 | S. cerevisiae deletion strains, locus YNL250W, strain rad50, active compounds read low 0.983 | S. cerevisiae deletion strains, locus YNL271C, strain bni1, active compounds read low 0.978 | S. cerevisiae deletion strains, locus YNL298W, strain CLA4, active compounds read low 0.996 | S. cerevisiae deletion strains, locus YNL307C, strain MCK1, active compounds read low 0.993 | S. cerevisiae deletion strains, locus YNL322C, strain KRE1 (second series), active compounds read low 1.01 | S. cerevisiae deletion strains, locus YNL322C, strain KRE1, active compounds read low 0.986 | S. cerevisiae deletion strains, locus YNR049C, strain mso1, active compounds read low 1.01 | S. cerevisiae deletion strains, locus YNR052C, strain pop2, active compounds read low 0.984 | S. cerevisiae deletion strains, locus YOL006C, strain TOP1, active compounds read low 0.997 | S. cerevisiae deletion strains, locus YOL012C, strain htz1 0.887 | S. cerevisiae deletion strains, locus YOL147C, strain pex11, active compounds read low 0.988 | S. cerevisiae deletion strains, locus YOR001W, strain rrp6, active compounds read low 0.999 | S. cerevisiae deletion strains, locus YOR061W, strain CKA2, active compounds read low 0.991 | S. cerevisiae deletion strains, locus YOR069W, strain VPS5, active compounds read low 0.989 | S. cerevisiae deletion strains, locus YOR070C, strain gyp1, active compounds read low 1 | S. cerevisiae deletion strains, locus YOR080W, strain dia2, active compounds read low 1 | S. cerevisiae deletion strains, locus YOR083W, strain WHI5, active compounds read low 1 | S. cerevisiae deletion strains, locus YOR106W, strain vam3, active compounds read low 1.02 | S. cerevisiae deletion strains, locus YOR136W, strain idh2, active compounds read low 0.982 | S. cerevisiae deletion strains, locus YOR144C, strain elg1, active compounds read low 0.978 | S. cerevisiae deletion strains, locus YOR184W, strain ser1, active compounds read low 0.959 | S. cerevisiae deletion strains, locus YOR231W, strain MKK1, active compounds read low 0.98 | S. cerevisiae deletion strains, locus YOR265W, strain rbl2, active compounds read low 1.01 | S. cerevisiae deletion strains, locus YOR270C, strain vph1, active compounds read low 1.02 | S. cerevisiae deletion strains, locus YOR290C, strain snf2, active compounds read low 0.943 | S. cerevisiae deletion strains, locus YOR316C, strain cot1, active compounds read low 0.997 | S. cerevisiae deletion strains, locus YPL051W, strain arl3, active compounds read low 1 | S. cerevisiae deletion strains, locus YPL055C, strain LGE1, active compounds read low 1.02 | S. cerevisiae deletion strains, locus YPL078C, strain atp4, active compounds read low 1.01 | S. cerevisiae deletion strains, locus YPL106C, strain sse1, active compounds read low 0.998 | S. cerevisiae deletion strains, locus YPL240C, strain hsp82, active compounds read low 1.02 | S. cerevisiae deletion strains, locus YPL241C, strain CIN2, active compounds read low 0.958 | S. cerevisiae deletion strains, locus YPL256C, strain CLN2, active compounds read low 0.985 | S. cerevisiae deletion strains, locus YPR119W, strain clb2, active compounds read low 0.986 | S. cerevisiae deletion strains, locus YPR141C, strain kar3, active compounds read low 0.992 | S. cerevisiae deletion strains, locus YPR163C, strain tif3, active compounds read low 0.989 | S. cerevisiae deletion strains, locus YPR167C, strain met16, active compounds read low 1 | S. cerevisiae deletion strains, strain wtn01, active compounds read low 0.996 | S. cerevisiae strains, strain wild type, active compounds read low 0.986
